The panel holds about 83,000 compounds, 20% with a hit somewhere; the sample as a whole holds those more often.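 Interpretation: 100, growth as untreated; towards 0, rising growth inhibition; 0, no net growth; 0 to -100, cell death. Compounds scoring below 10 were considered active.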 A number with no mark means an inactive call. Calls of active or inactive are those of the source.
What was measured:
Assay in all cases: NCI-60 one-dose screen, 48 h (100 = growth as untreated, 0 = no growth, -100 = all killed)
Conditions in all cases: 10 µM unless noted
[1] = tested on: NCI-H23 lung
[2] = tested on: NCI-H322M lung
[3] = tested on: HOP-62 NSCLC
[4] = tested on: NCI-H460 lung
[5] = tested on: HOP-92 NSCLC
[6] = tested on: NCI-H522 lung
[7] = tested on: A549/ATCC NSCLC
[8] = tested on: 786-0 renal
[9] = tested on: COLO 205 colon
[10] = tested on: DU-145 prostate
[11] = tested on: K-562 leukemia
[12] = tested on: MALME-3M melanoma
[13] = tested on: MDA-MB-231 breast
[14] = tested on: RXF 393 renal
[15] = tested on: SF-268 CNS
[16] = tested on: SF-295 CNS
[17] = tested on: SF-539 CNS
[18] = tested on: UACC-257 melanoma
[19] = tested on: M14 melanoma
[20] = tested on: HCT-15 colon

SMILES | growth [1] | growth [2] | growth [3] | growth [4] | growth [5] | growth [6] | growth [7] | growth [8] | growth [9] | growth [10] | growth [11] | growth [12] | growth [13] | growth [14] | growth [15] | growth [16] | growth [17] | growth [18] | growth [19] | growth [20]
COc1cccc(C(=O)NC(c2ccc(C)cc2)c2cc(Cl)c3cccnc3c2O)c1 (stereo not drawn) | 28.7% | 9.1% (active) | 9.9% (active) | 0.0612% (active) | 31.8% | 9.38% (active) | 6.84% (active) | 6.38% (active) | 14.4% | 15.3% | 7.41% (active) | -1.84% (active) | 31.2% | 9.4% (active) | 6.71% (active) | -0.279% (active) | 1.97% (active) | -7.2% (active) | -13.9% (active) | 28.1%
COc1cc(C(=O)O/N=C(\N)Cc2cccc3ccccc23)cc(OC)c1OC | 80.7% | 18.1% | 27.6% | -47.9% (active) | -7.36% (active) | -10.9% (active) | 12.2% | 45.9% | -92.6% (active) | 47.5% | -43.2% (active) | -85.9% (active) | -46.6% (active) | 7.59% (active) | 17.6% | -84.6% (active) | -88.7% (active) | -89.3% (active) | -72.7% (active) | 
O=Cc1c(OCc2cnnn2CC(=O)Nc2ccc(Cl)cc2)ccc2ccccc12 | 101% | 102% | 101% | 104% | 103% | 89.3% | 104% | 100% | 115% | 109% | 98.6% | 95.2% | 98% | 111% | 99% | 104% | 94.5% | 94.6% | 100% | 101%
O=C(Nc1ccc(N2CCNCC2)cc1)c1[nH]ncc1Nc1cc(C2CC2)ncn1 | 44.3% | 37.6% | 66.4% | 38.9% | 78.1% | 25.2% | 33.2% | 56.7% | 24% | 70.6% | 24.2% | 61.5% | 81.1% | 46.5% | 60% | 76.9% | 46.1% | 75.9% | 45.3% | 35.6%
Nc1ccn(C2O[C@H](CO)[C@@H](O)[C@H]2O)c(=O)n1 (stereo partly drawn) | 71.8% | 114% | 65% | 59.8% | 73.2% | 71.2% | 46.6% | 95.2% | 110% | 94.4% | 74.3% | 109% | 82.8% | 50.1% | 86.2% | 58.5% | 73.1% | 90.1% | 107% | 
O=C(c1nc2ccccc2[nH]1)C1C(c2ccc([N+](=O)[O-])cc2)C2CC3CCCCC3N2[C@@]12C(=O)Nc1cc(Cl)ccc12 (stereo partly drawn) | 26.2% | 47.6% | 41.3% | 11.2% | 20.1% | 34.7% | 18.5% | 38.5% | 22.2% | 51.3% | 12.2% | 15% | 26.6% | 14.7% | 41.3% | 16.5% | 40.4% | 25.7% | 21.2% | 11%
CCN1C(=O)N(CC)C2C1NC(=S)N2/N=C/C=C/c1ccccc1OC (stereo not drawn) | 24.3% | 43.9% | 44.4% | 5.86% (active) | 18.4% | 4.46% (active) | 22.5% | 20.2% | -46.2% (active) | 9.85% (active) | 9.29% (active) | 55.1% | 13.3% | 35.3% | 26.7% | 11.1% | -8.21% (active) | 71.9% | 7.43% (active) | 9.07% (active)
Cc1ccc(CN2CCC(C(=O)Nc3ccc(-c4cc5ccccc5[nH]4)cc3)CC2)o1 | 69.6% | 95.1% | 97.9% | 27.9% | 36.8% | 72% | 33.7% | 38.4% | 83.4% | 60.2% | 3.08% (active) | 77.9% | 60.7% | 54.6% | 66.6% | 17.2% | 84.3% | 85.4% | 41.9% | 44.2%
CCOC(=O)c1cnc2c(C)cccc2c1Nc1ccc(C(C)=O)cc1 | 32.1% | 42.7% | -76.6% (active) | -68.6% (active) | -1.13% (active) | -78.5% (active) | -60.9% (active) | 8.84% (active) | -91.5% (active) | 22% | -21.5% (active) | -81% (active) | 11.2% | -54.5% (active) | 43.5% | -82.2% (active) | -44.9% (active) | -58.4% (active) | -67.6% (active) | 0.0229% (active)
COC(=O)C1(C)CCC[C@]2(C)[C@H]3C[C@H]4C(C(C)C)=C[C@]3(CC[C@@H]12)[C@H]1[C@@H]4[C@@H](OCC#CCN2CCOCC2)CC[C@@H]1OCC#CCN1CCOCC1 (stereo partly drawn) | 82.6% | 102% | 85.3% | 94% | 54.9% | 74.4% | 66.8% | 86.1% | 89.2% | 95.5% | 70.3% | 79.3% | 77.2% | 91.9% | 83.7% | 93.9% | 86.2% | 83.8% | 81.6% | 85.5%
O=C(Nc1ccc(N2CCNCC2)cn1)c1[nH]ncc1Nc1ncnc2sccc12 | 18.4% | 59.1% | 73% | 43.1% | 52.5% | -3.84% (active) | 4.12% (active) | -43.6% (active) | 29% | 41.9% | -60.1% (active) | -67.7% (active) | -35.8% (active) | 46.6% | 40.8% | 97.3% | -28.8% (active) | 69.8% | -61.3% (active) | 69.7%
O=C(Nc1ccc(F)cc1F)c1cc(Cl)ccc1O | 5.18% (active) | 5.61% (active) | 3.07% (active) | 7.22% (active) | -20.5% (active) | -28.2% (active) | 6.37% (active) | 2.83% (active) | 9.45% (active) | 18% | 11% | -21.9% (active) | 10.3% | 4.05% (active) | 15% | -8.97% (active) | 12.3% | -11% (active) | 18.8% | 13.9%
O=C(Nc1ncc(Cc2cccc(C(F)(F)F)c2)s1)C1COc2ccccc2O1 (stereo not drawn) | 88.6% | 91.2% | 92.1% | 97.7% | 72.2% | 67.8% | 74.7% | 99.2% | 104% | 105% | 63.3% | 71.8% | 95.1% | 79% | 87.6% | 86.4% | 95.8% | 88.1% | 88.5% | 72%
CCOC(=O)C(CC(=O)O)=C(C(=O)OCC)C(=O)OCC | 105% | 114% | 104% | 107% | 89.5% | 114% | 101% | 115% | 121% | 109% | 106% | 121% | 123% | 102% | 107% | 100% | 102% | 100% | 115% | 96.8%
